Data reported in PubChem BioAssay AID1159580 (chemical genetic matrix, 2015).
Out of some 5,500 compounds screened, about 2,000 (36%) were called active. Another 18% or so got no clear call; they are omitted. Rule as the data show it: active = normalized growth mostly below about 0.91 (no sharp cut-off); inconclusive = no clear call, values can overlap the other calls; inactive = mostly above about 0.92. The list shows a part of the results.

Assay: chemical genetic growth profiling, strain panel (AID 1159580);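 also: tested at 20 µM; growth read once vehicle control cultures reached saturation at 30 °C; 1 = growth at the plate median or of vehicle wells; lower values mean less growth of the strain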
Settings: S. cerevisiae deletion strains, growth OD

Measured: normalized growth

CC(C)(O)C1C2OC(=O)C1C1(O)CC3OC34C(=O)OC2C14C (stereo not drawn) (tested in a mixture with another compound)
inactive: locus YCL061C, strain MRC1 (second series), active compounds read low 1.01 | locus YDR363W, strain ESC2, active compounds read low 0.969 | locus YMR307W, strain GAS1, active compounds read low 0.983 | locus YNL197C, strain WHI3, active compounds read low 1 | locus YNL224C, strain SQS1, active compounds read low 1
active: locus YAL040C, strain CLN3, active compounds read low 0.454 | locus YNL175C, strain NOP13, active compounds read low 0.537 | locus YOR083W, strain WHI5 (second series), active compounds read low 0.502
